# MCF10A rereplic = induces DNA re-replication in MCF 10a normal breast cells | AID 624296 | 350,000 tested, 2.9% active | MCF 10A DNA re-replication, Hoechst nuclear intensity, 48 h | Potency, µM (highest dose often 46.1 µM), most hits filed as activators; note: nearly all actives have a fitted effect of over 50% in size
# ELG1 DNA repair = ELG1-dependent DNA repair inhibition; AID 504467; 330,000 tested, 2.3% active; Potency, µM (titrated, usually from 46.1 µM), most hits filed as inhibitors; HEK293T ELG1-luciferase reporter, luminescence, 16 h; DNA damage induced by 5-fluorouridine; note: nearly all actives have a fitted effect of over 55% in size
#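 Luminescence from the luciferase reporter, measured 30 min after ONE-Glo reagent at room temperature, was the read-out. Beforehand, 2,000 cells per well were exposed for 16 hr at 37 °C to 5-fluorouridine together with compound or vehicle.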
# Gal4-VP16 FLuc = counter-screen for ROR gamma inhibitors: Gal4-VP16 reporter | Potency, µM (series often up to 53.6 µM), most hits filed as inhibitors | AID 2546 | 310,000 tested, 3.5% active | Drosophila S2 Gal4-VP16 UAS-luciferase, luminescence, 20 h;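 note: Gal4-VP16 expression switched on by copper sulfate through the metallothionein promoter; nearly all actives have a fitted effect of over 50% in size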
# RORgamma inh = inhibitors of mouse ROR gamma transcriptional activity. Drosophila S2 Gal4-RORgamma UAS-luciferase reporter, 20 h. P51450. 310,000 tested, 5.4% active. Potency, µM (titrated, usually from 53.6 µM), most hits filed as inhibitors; note: nearly all actives have a fitted effect of over 60% in size
# Target sequence (P51450 whole entry, looked up, the tested form may be a part): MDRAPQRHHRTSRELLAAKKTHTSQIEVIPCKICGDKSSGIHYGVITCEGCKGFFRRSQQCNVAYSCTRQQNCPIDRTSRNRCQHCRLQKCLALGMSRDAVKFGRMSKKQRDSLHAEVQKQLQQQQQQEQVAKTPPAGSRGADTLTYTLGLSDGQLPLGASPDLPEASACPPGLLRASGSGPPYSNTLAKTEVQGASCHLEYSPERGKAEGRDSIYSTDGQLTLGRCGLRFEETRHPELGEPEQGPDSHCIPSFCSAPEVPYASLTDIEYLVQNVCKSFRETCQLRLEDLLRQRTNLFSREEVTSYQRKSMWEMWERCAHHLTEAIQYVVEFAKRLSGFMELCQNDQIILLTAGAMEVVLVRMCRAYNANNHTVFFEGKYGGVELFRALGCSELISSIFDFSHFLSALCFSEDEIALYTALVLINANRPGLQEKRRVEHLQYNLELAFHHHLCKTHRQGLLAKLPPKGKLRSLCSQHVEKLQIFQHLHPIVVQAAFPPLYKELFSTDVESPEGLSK
#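 Stable Schneider cell line, Gal4 DNA-binding domain fused to ROR gamma, UAS-luciferase. Cmpd 1 hr RT → CuSO4 700 uM final → 20 hr RT → luciferase reagent 10 min → luminescence.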
# SW480 rereplic = inducers of DNA re-replication in SW480 colon cancer cells. SW480 DNA re-replication, Hoechst DNA content imaging, 48 h. Potency, µM (doses to about 46.1 µM), usual class: activators. 340,000 tested, 1.8% active. AID 624297; note: nearly all actives have a fitted effect of over 55% in size
#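 Image-based DNA-content assay: after two days of treatment, nuclei were labelled with the DNA dye Hoechst and imaged, and hits were compounds raising the count of nuclei showing high fluorescence intensity.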
# Numbers stand for hits; n = inactive; u = inconclusive; x = no result shown; [ ] = dose if it differs, or a comment. This is a sample that favours compounds with a hit; in the whole collection about 10% have one here. Calls come from the whole dose curve; as a rule, active = well fitted curve in the direction sought with a large enough effect; inconclusive = small, poorly fitted or top-dose-only effect, or another doubt; inactive = no such curve, though single readings can be large; an effect the other way counts as inactive or inconclusive.
SMILES,MCF10A rereplic,ELG1 DNA repair,Gal4-VP16 FLuc,RORgamma inh,SW480 rereplic
CC1CCCCC1NC(=O)C1CCC(CNc2c(N3CCCCC3)c(=O)c2=O)CC1 (stereo unspecified),n,n,n,n,n
Cc1cc(Nc2ccc([N+](=O)[O-])cc2)nc2ccccc12,u,n,n,u,u
CCC1Sc2ccc(S(=O)(=O)Nc3ccc(OC)c(OC)c3)cc2NC1=O (stereo unspecified),u,u,8.9µM,u,n
COc1cc(C(=O)NC2CCN(C)CC2)ccc1Nc1ncc2c(n1)N(CCc1ccccc1)CCC(=O)N2C,9.2µM,x,x,x,0.21µM
Cc1cccc(C(=O)Nc2ccn(C)n2)c1,n,u,x,x,18.4µM
Cc1cc2nc(C)c3c(n2n1)CCC3,n,n,n,n,n
COc1ccc(Cc2[nH]n3c(=O)cc(C)nc3c2-c2ccccc2)cc1,u,u,u,11µM,u
Cc1ccc(/C=N/n2c(C3CCCCC3)n[nH]c2=S)cc1,n,n,7.08µM,2.51µM,n
O=C(O)c1ccccc1N/N=C/c1cc(Br)cc(Br)c1O,u,u,u,n,n
Cc1ccccc1NC(=S)NC(=O)/C=C/c1ccco1,n,n,13µM,u,u
COc1cc(C(C(=O)NC2CCCCC2)N(C(=O)Cc2c[nH]c3ccccc23)c2ccccc2C)cc(OC)c1OC (stereo unspecified),n,n,n,n,n
Cc1c(C)n2c(SCC(=O)N3CC(C)OC(C)C3)nnc2[nH]c1=O (stereo unspecified),n,n,x,x,n
O=C(NC1CC(=O)N(c2ccccc2)C1)C1CC1 (stereo unspecified),n,n,x,x,n
CC(C)COc1ccc(CNC(=S)NCc2ccccc2)cc1,u,n,18µM,7.1µM,u
COCCNC(=O)c1onc(CSc2cc(C)cc(C)c2)c1C(=O)NCCOC,n,n,n,n,n
O=C(CSc1nc(C2CC2)nc2ccccc12)N1CCc2ccccc21,u,x,x,x,n
ON/C=N/C(=S)Nc1ncc(C(F)(F)F)cc1Cl,n,n,u,1.58µM,n
O=C(Nc1ccc(N2CCOCC2)cc1N1CCOCC1)c1ccc(F)cc1,n,n,x,x,n
Cc1ccc(S(=O)(=O)N(C)C)cc1NC(=O)COC(=O)C1CC1,n,n,x,x,n
CNc1ccccc(C(=O)/C=C/c2ccccc2OC)c1=O,u,23µM,u,u,u
O=C(NCC1CCCO1)c1cc2ccccc2nc1Cl (stereo unspecified),0.73µM,u,n,n,n
COc1ccc(-c2cc(C)no2)cc1S(=O)(=O)N1CCCCC1,n,n,n,n,n
COc1ccc(C(=O)N/N=C\c2ccc(OC)c(COc3ccccc3Br)c2)c(OC)c1,n,8.2µM,n,n,n
CCCC(=O)NC(c1ccc(N(C)C)cc1)c1c(O)ccc2ccccc12 (stereo unspecified),n,n,n,u,n
O=C(NCCS(=O)(=O)N1CCN(c2cccc(Cl)c2)CC1)C1CCCC1,n,u,x,x,n
SMILES,MCF10A rereplic,ELG1 DNA repair,Gal4-VP16 FLuc,RORgamma inh,SW480 rereplic
CCOC(=O)c1c(NC(=S)NC(C)=O)sc(C)c1C,n,n,11µM,7.9µM,n
CC(C)(C)OC(=O)NCC12C=CC(O1)C1C(=O)N(Cc3ccccc3)C(=O)C12 (stereo unspecified),n,23.1µM,u,u,n
CSCCC(NC(=O)c1ccco1)C(=O)N1CC=C(c2ccccc2)CC1 (stereo unspecified),n,n,n,n,n
COc1ccc(CNC(=S)Nc2cccc(C)c2C)cc1,n,n,7.9µM,2.5µM,n
CCC(=O)Oc1ccc(C(=O)Nc2ccc([N+](=O)[O-])cc2)cc1,n,u,n,n,u
COc1ccc(CNC(=O)CS(=O)Cc2nc(-c3ccc(C)cc3)oc2C)cc1 (stereo unspecified),n,n,n,13µM,n
Cc1cc(C)nc(Nc2n[nH]c(-c3ccc(C(C)(C)C)cc3)n2)n1,n,n,n,10µM,n
O=C(/C=C/c1ccncc1)c1ccc2c(c1)OCCO2,u,u,5µM,4µM,u
Cc1ccc(N=Nc2c(O)n(CN3CCOCC3)c3ccccc23)cc1,n,u,n,n,n
COc1ccc(C)c2sc(N(CCCN(C)C)C(=O)CS(=O)(=O)c3ccc(F)cc3)nc12,3.7µM,n,x,x,n
O=C(N/N=C/c1cccnc1)c1ccccc1OCc1ccc(Br)cc1,n,12µM,n,n,n
COc1ccccc1NC(=O)Cn1c(CCC(=O)O)ccc1-c1ccccc1,n,n,n,n,n
CCOC(=O)c1c(C)c(C(=O)Nc2cc(F)ccc2F)c(C)n1C,10µM,n,n,n,23µM
O=C(Nc1ccc(NC(=O)C2CCCCC2)cn1)c1ccco1,n,u,8.9µM,u,n
COc1cccc(C(=O)N/N=C/c2ccc(OC)c(COc3ccccc3C(N)=O)c2)c1,u,n,n,u,16µM
Clc1ccccc1-c1nnc(-c2cccs2)o1,n,u,n,n,n
O=C(Nc1cccnc1Cl)c1cc2ccccc2o1,n,u,n,n,n
N#Cc1ccc(CN2CCN(C(=O)Cn3nc(C(N)=O)c4ccccc4c3=O)CC2)cc1,n,n,n,n,21µM
Cc1c(C(=O)N2CCOCC2)oc2ccc(S(=O)(=O)N3CCCC3)cc12,n,u,u,n,n
Nc1cccc2c1C(=O)N(CC(=O)NC13CC4CC(CC(C4)C1)C3)C2=O,u,n,n,n,u
CCOc1ccc2nc(NC(=O)C(NS(=O)(=O)c3cccc4nsnc34)C(C)C)sc2c1 (stereo unspecified),n,u,u,16µM,n
COc1cc(F)c(C2=CC(=O)C[C@H](c3ccc4c(c3)OCO4)C2)cc1F,n,16µM,x,x,n
CN(CC(=O)Nc1cccc(F)c1)C(=O)c1ccccc1Sc1ccccc1C#N,n,15.8µM,x,x,u
COC(=O)NC(c1ccco1)[C@]1(C(C)=O)CCCC1=O (stereo partly specified),x,x,n[10 µM],n[10 µM],x
CC(C)c1ccc(S(=O)(=O)c2cc3cc(Br)ccc3oc2=O)cc1,8.2µM,n,u,n,n
C[C@H](CO)N1C[C@H](C)[C@@H](CN(C)S(=O)(=O)c2ccccc2)Oc2c(NS(=O)(=O)c3ccccc3)cccc2C1=O,n,n,x,x,n
c1cnc2nc3c4ccccc4c4ccccc4c3nc2c1,10.3µM,x,x,x,23.1µM
CCOC(=O)N1CCN(C(=O)c2ccc3c(=O)n(Cc4ccccc4OC)c(=S)[nH]c3c2)CC1,n,n,n,u,n
COc1ccccc1-c1sc2ccccc2c1C#Cc1ccc(N(C)C)cc1,u,u,x,x,8.2µM
O=C(Nc1ccccc1C(F)(F)F)N1CCN(c2ccc3nncn3n2)CC1,n,n,n[0.365 µM],n,n

# High-throughput results as filed in PubChem BioAssay.
